Reference: ChEMBL document CHEMBL3988442, “University of Dundee, Small-Polar-MMV Screening Library” (2021)
Among all 48,000 compounds or so, about 13,000 (27%) showed an effect of 50% or more. Some of the results follow.

test system: Wolbachia pipientis; test: Anti-Wolbachia Cell-Based Screen; type: functional; set-up: scale not given: in the data most compounds retested in dose-response had high values; details: 5 µM

| Compound | Percent Effect |
| --- | --- |
| CC(C)C(Sc1nnnn1C1CC1)C(=O)NCc1cccnc1 (centres undefined) | 0.8079% |
| CN1[C@H]2CC[C@@H]1CN(C(=O)CCc1csc(N)n1)CC2 | 2.348% |
| Cc1noc([C@@]23CCO[C@@H]2CCN(S(=O)(=O)c2cccnc2)C3)n1 | 103% |
| Cc1nc(C)n(CC2CCCN2Cc2cn3ccsc3n2)n1 (centres undefined) | 1.786% |
| CC(Cc1cncs1)Nc1ncnc2cccc(F)c12 (centres undefined) | -13.2% |
| O=c1n(CCSCc2ccccc2F)nc2ccccn12 | 16.6% |
| CCc1noc(CN(C)Cc2cc(Br)ccc2OC)n1 | 4.438% |
| CN1CCCN(C(=O)c2ccnn2-c2ccc3ccccn23)CC1.O=C(O)C(F)(F)F | 83.85% |
| Cc1cc(C)c2ncn(CCOCCO)c(=O)c2c1 | -8.527% |
| Clc1ccc(CN(CCN2CCOCC2)Cc2cccnc2)cc1Cl | 180.4% |
| COc1ccc(C(C(=O)O)N(C)Cc2c(C)nn(C)c2C)c(C)c1 (centres undefined) | 108.6% |
| CCOc1ccc(Cl)c(C(=O)N2CCN(C(=O)c3ccoc3C)CC2)n1 | -0.3279% |
| CN(C)c1cc2c(nn1)CCN(C(=O)Cc1noc3ccccc13)C2 | 12.15% |
| O=C(c1cccs1)N1CCc2c(nc(N3CCCCC3)[nH]c2=O)C1 | 121.5% |
| c1csc(-c2nc(CN3CCOC(Cn4cccn4)C3)co2)c1 (centres undefined) | 6.391% |
| O=C(O)C(F)(F)F.c1c2c(nn1CC1CC1)C(CNC1CCOCC1)OCC2 (centres undefined) | 5.412% |
| COc1cccc(C(=O)NCCCN2CCc3ccccc3C2)c1OC | -7.552% |
| Cc1noc(C)c1CN(C)c1ncnc2onc(C)c12 | 10.95% |
| O=C(O)C(F)(F)F.c1coc(COCc2ncn3c2CN(Cc2cccs2)CCC3)c1 | 7.487% |
| CC(C)(C)c1nc(CN2CCCC2Cn2cccn2)no1 (centres undefined) | 10.76% |

| Compound | Percent Effect |
| --- | --- |
| CC(C)Cc1ccc(C(=O)Cn2cnnc2[S+](C)[O-])cc1 (centres undefined) | 22.36% |
| Cc1cccc(Oc2nccnc2C2CCN(C(=O)C(C)(C)N)CC2)c1 | 110.7% |
| CCOc1nnc(CN(CC)CC(=O)NC(C)C)s1 | 101.2% |
| O=C1NC2(CCN(C(=O)c3ccc(Cl)cn3)CC2)CC1c1ccccc1 (centres undefined) | -25.51% |
| COC(=O)c1cccc(C(=O)N2CCN(c3cccc(C)c3C)CC2)n1 | -16.02% |
| CN1CCN(CC2(O)CCN(C(=O)CCc3ccccc3F)C2)CC1 (centres undefined) | 132.9% |
| CCOC(=O)C1CCCCN1Cc1c[nH]nc1-c1ccc(F)cc1F (centres undefined) | -25.87% |
| O=C(NCc1ccoc1)NC1CCN(c2ncccn2)CC1 | 15.54% |
| O=C(Nc1ccccc1CCc1ccccn1)NC1CCOCC1 | -7.389% |
| COCCN(Cc1coc(-c2cccc(Cl)c2)n1)C1CC1 | 9.963% |
| CC(C)S(=O)(=O)NCC1CCCN(C(=O)c2ccc3c(c2)CCC3)C1 (centres undefined) | -10.39% |
| Cc1nc(-c2cc(C(=O)NCC(C)(C)CO)c3ccccn23)cs1 | -18.5% |
| CC1(C)CC(N(Cc2cccnc2)Cc2cccnc2)CC(C)(C)N1.O=C(O)CC(O)(CC(=O)O)C(=O)O | 81.01% |
| CC(C)(C)CC(=O)NC[C@H]1OC[C@@H](NCc2ccccn2)[C@@H]1O | -12.57% |
| COc1ccc(CCC(=O)Nc2cccnc2N2CCCC2)cc1Br | 3.443% |
| CCC(C)(C)NC(=O)COC(=O)c1cc(C)ccc1NC(=O)N(C)C | -1.36% |
| COc1ccccc1OC1CCN(C(=O)CCCn2ccnc2)CC1 | 6.898% |
| Cc1nc(C2CCCN2C(=O)CCCn2cncn2)no1 (centres undefined) | 100.4% |
| Cn1cccc1C(=O)N1CCC2(CC1)CCN2S(C)(=O)=O | -0.7561% |
